Shown are actives, neighbours in structure and some others; about 15% of the full set was active somewhere.
ELG1 repair inh – ELG1-dependent DNA repair inhibition | HEK293T ELG1-luciferase reporter, luminescence, 16 h; DNA damage induced by 5-fluorouridine | Potency, µM (highest dose often 46.1 µM), for inactives: at the top dose activity change, negative = inhibition, usual class: inhibitors | hit rate 2.3% among 330,000 | AID 504467; note: nearly all actives have a fitted effect of over 55% in size
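In this reporter screen, reduction of luminescence relative to DMSO vehicle indicated activity. Compounds and 5-fluorouridine were added together to 2,000 cells per well, incubated for 16 hr at 37 °C, then developed with ONE-Glo.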
12-LOX inh – inhibitors of human 12S-lipoxygenase ALOX12. P18054. purified 12hLO, xylenol orange hydroperoxide absorbance. Potency, µM (highest dose often 108 µM), for inactives: at the highest dose activity change, negative = inhibition, usual class: inhibitors. hit rate 1.1% among 580,000
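Purified human 12hLO at 150 nM in 25 mM Hepes, 0.01% Triton X-100, pH 7.0, preincubated 15 min at room temperature with compound. Reaction started with 40 uM arachidonic acid, 30 min at room temperature. Hydroperoxide measured by Fe-xylenol orange, 573/405 nm absorbance ratio.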
Gal4-VP16 FLuc – inhibits Gal4-VP16 luciferase reporter, ROR gamma counter-screen; hit rate 3.5% among 310,000; AID 2546; Potency, µM (titrated, usually from 53.6 µM), for the others: top-dose activity, negative = inhibition, actives largely listed as inhibitors; Drosophila S2 Gal4-VP16 UAS-luciferase, luminescence, 20 h;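 note: Gal4-VP16 expression switched on by copper sulfate through the metallothionein promoter; nearly all actives have a fitted effect of over 50% in size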
RORg inh – inhibitors of mouse ROR gamma transcriptional activity. Drosophila S2 Gal4-RORgamma UAS-luciferase reporter, 20 h. hit rate 5.4% among 310,000. Potency, µM (series often up to 53.6 µM), without a hit: at the top dose activity change, negative = inhibition, most hits filed as inhibitors; note: nearly all actives have a fitted effect of over 60% in size
Target sequence (P51450 whole entry, looked up, the tested form may be a part): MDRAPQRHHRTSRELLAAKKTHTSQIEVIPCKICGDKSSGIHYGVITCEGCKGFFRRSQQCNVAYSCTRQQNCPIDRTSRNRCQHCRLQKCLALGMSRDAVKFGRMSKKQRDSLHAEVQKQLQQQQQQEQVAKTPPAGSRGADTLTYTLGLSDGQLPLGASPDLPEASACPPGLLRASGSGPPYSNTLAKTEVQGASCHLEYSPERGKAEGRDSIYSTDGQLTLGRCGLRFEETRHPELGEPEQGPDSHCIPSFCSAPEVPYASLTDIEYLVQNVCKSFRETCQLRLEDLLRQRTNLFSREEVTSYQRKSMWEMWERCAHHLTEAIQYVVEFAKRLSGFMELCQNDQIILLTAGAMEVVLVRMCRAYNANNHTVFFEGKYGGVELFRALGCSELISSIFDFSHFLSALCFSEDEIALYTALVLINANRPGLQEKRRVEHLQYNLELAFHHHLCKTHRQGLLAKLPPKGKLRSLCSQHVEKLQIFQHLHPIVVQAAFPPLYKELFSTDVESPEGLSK
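A Gal4/UAS one-hybrid system in insect cells: metallothionein-promoter Gal4–ROR gamma fusion plus Photinus luciferase reporter. Copper sulfate 700 uM final, 20 hr ambient incubation, luminescent detection after 10 min with reagent.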
TDP1 cell CPT – DT40-hTDP1 cell growth loss with CPT; hit rate 12% among 420,000; Potency, µM (top dose mostly 46.2 µM), for inactives: top-dose activity change, negative = growth inhibition, hits mostly inhibitors; chicken DT40 Tdp1-/-;hTDP1 cells + 20 nM CPT, ATP luminescence, 48 h; note: nearly all actives have a fitted effect of over 55% in size
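Chicken DT40 Tdp1-/- cells complemented with human TDP1, 400 cells/well, exposed to compounds plus 20 nM camptothecin for at least 48 h at 37 C; viability read as ATP content by CellTiter-Glo luminescence.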
DT40 TDP1 no CPT – qHTS for Inhibitors of human tyrosyl-DNA phosphodiesterase 1 (TDP1): qHTS in cells in absence of CPT; DT40 Tdp1-/- hTDP1 cells, no CPT, ATP luminescence, 48 h; Potency, µM (highest dose often 46.2 µM), inactives show at the top dose activity change, negative = growth inhibition, usual class: inhibitors; hit rate 15% among 420,000; AID 686978, 2013; note: nearly all actives have a fitted effect of over 55% in size
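Cells were dispensed at 400 per well, compounds added by pin tool, plates incubated ≥48 hr at 37 °C, then CellTiter-Glo added for 30 min at room temperature before luminescence reading. Line: DT40 Tdp1-/- complemented with hTDP1; camptothecin omitted.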
The depositor's hits bear a star; ? = inconclusive; . = not tested or not shown; [ ] = remark or other dose. Calls come from the whole dose curve; as a rule, active = well fitted curve in the direction sought with a large enough effect; inconclusive = small, poorly fitted or top-dose-only effect, or another doubt; inactive = no such curve, though single readings can be large; an effect the other way counts as inactive or inconclusive. % is set by controls: 0 for no effect and ±100 for the full control effect; potency is the fitted concentration of half-maximal effect.

SMILES | ELG1 repair inh | 12-LOX inh | Gal4-VP16 FLuc | RORg inh | TDP1 cell CPT | DT40 TDP1 no CPT
CCC(C)NC(=O)CCc1c(C)nc2c(c(C)nn2-c2ccccc2)c1C (centres undefined) | 14.2% | 0.0% | -4.2% | 0.9% | 10.3µM* | 23.1µM*
Cn1c(=O)oc2cc(S(=O)(=O)CCC(=O)N3CCN(c4cccc(Cl)c4)CC3)ccc21 | . | -11.5% | . | . | 18.4µM* | 11.6µM*
O=C(Cc1ccc(F)cc1)N1CCC2(CC1)NC(=O)N(Cc1ccc(F)cc1)C2=O | . | 6.1% | . | . | . | .
C[C@@H]1O[C@@H](OC[C@@H]2O[C@H](Oc3c(-c4ccc(O)cc4)oc4cc(O)cc(O)c4c3=O)[C@@H](O)[C@H](O)[C@H]2O)[C@H](O)[C@H](O)[C@H]1O | 0.0% | -7.1% | . | . | -2.4% | 8.4%
COc1ccc(OCc2nc(C)c(CCO)c(=O)n2CC(=O)NCc2cccs2)cc1 | . | 29.6% | . | . | . | .
CCN(Cc1cc2ccccc2[nH]c1=O)C(=O)c1cccc(Cl)c1 | . | -2.2% | . | . | . | .
O=C(CSc1ccc2ccccc2c1)NCCc1ccc(O)c(O)c1 | 8.3% | ? | 1.5% | ? | 16.4µM* | 23.1µM*
CC(C)CC(NC(=O)C(C)NC(=O)OCc1ccccc1)c1ccccc1 (centres undefined) | . | -37.0% | . | . | . | .
C/C(=N\Nc1cc(C)nc(-c2ccccc2O)n1)c1ccccc1 | ? | 14.0% | 8.1% | 30.5% | ? | ?
CCOC(=O)N1CCN(C(=O)c2ccc(S(=O)(=O)Nc3ccccc3)cc2)CC1 | -10.9% | 18.6% | . | . | 11.6µM* | ?
COc1ccc(OC)c(CNC(=O)c2cc(=O)[nH]c3ccc(S(=O)(=O)N4CCCCC4C)cc23)c1 (centres undefined) | . | -24.8% | . | . | ? | 16.4µM*
COCCc1nncn1C1CCN(C(=O)c2cccc(OC(F)(F)F)c2)CC1 | . | 17.5% | . | . | . | .
Cc1ccc(OCCN2CCN(c3ncnc4sc(C)c(C)c34)CC2)cc1 | ? | ? | 3.55µM* | 8.91µM* | 3.66µM* | 3.66µM*
Cc1ccc(-c2cccc(C3CC=CC4C3C(=O)N(Cc3ccccc3)C4c3cc(C)ccc3F)c2)cc1 (centres undefined) | 2.2% | 8.2% | -1.1% | ? | 16.4µM* | 14.6µM*
CCC(C(=O)NCCc1cc(OC)ccc1OC)n1nc(C)c2c(C)n(-c3ccccc3)nc2c1=O (centres undefined) | . | 2.2% | . | . | 18.4µM* | ?
Fc1ccc(-c2nc(COc3ccccc3F)co2)cc1 | . | -6.1% | . | . | . | .
O=c1[nH]cccc1-c1nccc(C2(c3ccccc3Cl)CCNCC2)n1 | . | 19.1% | . | . | . | .
Cc1c(C2C(C#N)=C(N)N(c3ccccc3C#N)C3=C2C(=O)CCC3)cnn1C (centres undefined) | 3.3% | -1.6% | -5.1% | 0.1% | -10.5% | 1.2%
Clc1ccc2[nH]c3c(NCCN4CCOCC4)ncnc3c2c1 | 2.5% | 3.4% | . | 26.0%[0.365 µM] | -19.9% | ?
COc1ccccc1C(CCNCc1ccc(N(C)C)cc1)c1ccc(OC(C)C)cc1 (centres undefined) | -5.0% | ? | -14.6% | ? | 20.6µM* | 7.31µM*
CN(C)CCN(C(=O)c1ccc2ccccc2c1)c1nc2cc3c(cc2s1)OCO3 | . | ? | . | . | ? | 23.1µM*
COc1cccc(C(=O)N2CCN(c3cc(C(F)(F)F)ncn3)CC2)c1 | . | 18.0% | . | . | . | .
COc1cc2c(NC3CCN(C(C)C)CC3)nc(N3CCCN(C)CC3)nc2cc1OCCCN1CCCC1 | . | . | . | . | 5.01µM* | 3.55µM*
CCCCN1C(N)=NC[C@@H]1CCCCN | . | -9.2% | . | . | -8.9% | 1.1%
O=C(O)C1CCCCC1C(=O)Nc1ccc(Cl)cc1Cl (centres undefined) | 17.8% | 0.2% | -7.4% | -3.7% | -12.5% | 2.4%
SMILES | ELG1 repair inh | 12-LOX inh | Gal4-VP16 FLuc | RORg inh | TDP1 cell CPT | DT40 TDP1 no CPT
O=[N+]([O-])c1ccc(COc2ccc(-c3[nH]ncc3-c3ccc(Cl)cc3)c(O)c2)cc1 | ? | -22.9% | -9.9% | 42.8% | ? | 23.1µM*
O=C(CCS(=O)(=O)c1ccccc1)Nc1nnc(C(F)(F)F)s1 | -23.1% | -9.8% | 16.0% | 41.9% | ? | 13µM*
Cc1noc(C)c1-c1cc2c(cc(C)n2CCN(C)C)c(-c2ccccc2O)n1 | . | 79.4µM* | . | . | . | .
COc1ccc(C(=O)/C=C/c2ccc(OC)c(COc3ccccc3F)c2)cc1 | ? | -4.6% | 4.2% | -26.2% | 25.9µM* | ?
COc1cc(C)ccc1OCCCCOc1ccccc1C(C)=O | -7.7% | -5.0% | ? | ? | 1.84µM* | ?
C=CCC[C@@H](Cc1ccc(F)cc1)C(=O)OCCNC(=O)[C@@H](CC=C)CC(=O)N(CCO)Cc1ccccc1 | -7.7% | -11.9% | . | . | 20.6µM* | 20.6µM*
Cc1ccc(C(C[N+](=O)[O-])n2nc(C)cc2C)cc1 (centres undefined) | ? | 0.0% | 1.8% | -21.9% | 2.06µM* | 2.59µM*
Cc1ccc(Nc2cc(C(=O)NCc3cccs3)c3ccccc3n2)c(C)c1 | . | ? | . | . | ? | -25.2%
CC1CC(=O)Nc2ccccc2N1C(=O)CSc1ncnc2sccc12 (centres undefined) | -11.6% | 40.5% | . | . | 13.3% | 5.3%
C/C(=N\NC(=O)c1cccs1)c1ccc(Br)cc1 | . | 8.4% | . | . | . | .
CCC(=O)N1CCc2c(C(=O)NCc3ccncc3)cccc21 | . | 42.9% | . | . | . | .
CNC(=S)N1N=C(c2ccc(OC)cc2)CC1c1ccccc1Cl (centres undefined) | ? | 11.2% | 1.1% | -37.4% | ? | ?
COc1ccccc1OCC(=O)NCC1CCCN(C(=O)c2ccccc2SC)C1 (centres undefined) | 14.6% | -5.2% | 23.7% | 1.7% | ? | 14.6µM*
Cc1cc(C(=O)N2CCC(Cc3nc(-c4ccccc4)n[nH]3)C2)n(C)n1 (centres undefined) | . | 38.1% | . | . | . | .
CCCCCCn1c(=O)n2n(c1=O)C[C@]1(OC(=O)Nc3c(C)noc3C)CN(S(=O)(=O)c3ccc(C)cc3)C[C@]1(O)C2 | . | ? | . | . | ? | 20.6µM*
N#Cc1c(-c2ccccc2)nc2n(-c3ccccc3)nc(C(=O)Nc3ccccc3)n2c1=O | -9.2% | 13.5% | -0.2% | -14.3% | ? | 7.31µM*
O=C(c1ccc(Cl)nc1)N1CCn2c(nn(-c3ccc(F)cc3)c2=O)C1 | . | 21.4% | . | . | . | .
CC(C)CNC(=O)c1ccc(NC(=O)c2ccccc2[N+](=O)[O-])cc1 | -7.3% | 16.0% | -8.7% | ? | 1.5% | -10.9%
COc1ccc(OC)c(NC(=O)CSc2c3c(nc4cc(Cl)ccc24)CCCC3)c1 | . | 2.1% | . | . | ? | 23.1µM*
Cc1ccc(-n2nc3c(N4CCCC(C(=O)NCCc5ccccc5)C4)nnc(C)c3c2C)cc1 (centres undefined) | . | -7.4% | . | . | 16.4µM* | 16.4µM*
Clc1ccc(-c2nc3ccccc3nc2-c2ccccc2)cc1 | -0.3% | -18.8% | -0.5% | 2.9% | ? | 20.6µM*

High-throughput results deposited in PubChem BioAssay by National Center for Advancing Translational Sciences (NCATS).
